# Measurements from PubChem BioAssay (EPA / NIEHS).
# Where a structure was tested more than once in an assay, its records may differ in their call. Active and inactive are the calls of the source. Rule for the calls: active = hit-call score of the fitted dose curve at least 0.9, where 1 is the maximum; inactive = score below 0.9.
# Read-out: Epidermal growth factor receptor (EGFR), EGFR (gene 1956)
# Assay: BSK_hDFCGF_EGFR: BioMAP Diversity Plus: hDFCGF Assay for Epidermal growth factor receptor (EGFR) Biomarker Activity (AID 2283057)
# Details: primary human foreskin fibroblasts; actives raise or lower the signal
# Description: BSK_hDFCGF is a cell-based, multiplexed-readout assay that uses foreskin fibroblast, a human skin primary cell, with measurements taken at 24 hours after chemical dosing in a 96-well plate.BSK_hDFCGF_EGFR is an assay component measured in the BSK_hDFCGF assay. It measures EGFR antibody related to regulation of gene expression using ELISA technology.Data from the assay component BSK_hDFCGF_EGFR was analyzed into 1 assay endpoint. This assay endpoint, BSK_hDFCGF_EGFR, was analyzed with bidirectional fitting relative to DMSO as the negative control and baseline of activity. Using a type of binding reporter, gain or loss-of-signal activity can be used to understand changes in the signaling as they relate to the gene EGFR. Furthermore, this assay endpoint can be referred to as a primary readout, because this assay has produced multiple assay endpoints where this one serves a signaling function. To generalize the intended target to other relatable targets, this assay endpoint is annotated to the kinase intended target family, where the subfamily is receptor tyrosine kinase.
# The levels of cell surface (or secreted, indicated by the prefix "s") biomarker endpoints were measured by ELISA. Overt cytotoxicity to cells in confluent adherent cultures (all systems other than the BT system) was assessed by measuring total protein levels using sulforhodamine B (SRB) staining in parallel cultures at the time of biomarker measurements, indicated as SRB endpoints. For proliferation assays for adherent cell types, individual cell types are cultured at sub-confluence and relative cell numbers quantified by SRB staining at time points optimized for each system (48 h: 3C and CASM3C systems; 72 h: BT and HDF3CGF systems; 96 h: SAg system). SRB was performed by staining cells with 0.1% SRB after fixation with 10% TCA and reading wells at 560 nm.Viability and proliferation of PBMC (T cells) was quantified by Alamar Blue reduction for the SAg and BT systems. For PBMC viability (referred to as PBMC Cytotoxicity within the assay endpoint names), cells were plated (75,000/well in a 96-well plate) and then chemical samples added for 1 h before addition of activators, SEB and TSST-1 (20 ng/mL final concentration each). Cells were incubated for 90 h. Then, Alamar Blue (20 uL/well) (Invitrogen, Cat DAL1100) was added for 6 h, and the plates were read with a fluorescence microplate reader at 546/580 nm (excitation/emission). For PBMC proliferation, cells were plated and activated as above but incubated for only 16 h prior to addition of Alamar Blue. Plates were read after 6 h.
Compound,outcome,AC50
ClC1=C(Cl)[C@]2(Cl)[C@@H]3[C@@H](Cl)[C@H]4O[C@H]4[C@@H]3C1(Cl)C2(Cl)Cl,inactive,
O=C(NC(=O)c1c(F)cccc1F)Nc1cc(Cl)c(OC(F)(F)C(F)F)c(Cl)c1,inactive,
O=C(NC(=O)c1cc(F)c(F)cc1Cl)Nc1cc(F)ccc1N1CCC(C(=O)O)CC1,inactive,
CC(C)(O)C(=O)Nc1ccc([N+](=O)[O-])c(C(F)(F)F)c1,inactive,
CCC(C)(CC)c1cc(NC(=O)c2c(OC)cccc2OC)on1,inactive,
CCOCCOC(C)=O,inactive,
ClC1=C(Cl)[C@]2(Cl)[C@@H]3[C@H]4C[C@H]([C@@H]5O[C@H]45)[C@@H]3[C@@]1(Cl)C2(Cl)Cl,inactive,
Cc1ccccc1[N+](=O)[O-],inactive,
O=C(N[C@H]1CN2CCC1CC2)c1cc2ccoc2cn1,inactive,
Nc1ccc(-c2ccc(N)cc2)cc1,inactive,
Cc1cc(O)ccc1Cl,inactive,
CCC(C)c1cc([N+](=O)[O-])cc([N+](=O)[O-])c1O (stereo not given),inactive,
CN(C)c1nc(=O)n(C2CCCCC2)c(=O)n1C,inactive,
C1CC2OC2CC1C1CO1 (stereo not given),inactive,
CCCCCCCCOC(=O)c1ccccc1C(=O)OCCCCCCCC,inactive,
CC(c1ccc(O)cc1)(c1ccc(O)cc1)c1ccc(O)cc1,inactive,
Nn1cnnc1,inactive,
Clc1ccc(C(Cl)(Cl)Cl)cc1,inactive,
Cc1cccc([N+](=O)[O-])c1,inactive,
C=CC(=O)NCNC(=O)C=C,inactive,

Compound,outcome,AC50
O=C(O)C(F)(F)C(F)(F)C(F)(F)C(F)(F)C(F)(F)C(F)(F)C(F)(F)C(F)(F)C(F)(F)F,inactive,7.6 µM (active)
Cc1ccccc1CO[C@@H]1C[C@@]2(C(C)C)CC[C@]1(C)O2,inactive,
O=C(O)C(F)(F)C(F)(F)C(F)(F)C(F)(F)C(F)(F)F,inactive,
ClC1=C(Cl)[C@]2(Cl)[C@@H]3[C@@H]4C[C@@H]([C@H]5O[C@@H]45)[C@@H]3[C@@]1(Cl)C2(Cl)Cl,inactive,
N#Cc1ccc(N(CC(N)=O)CC(F)(F)F)cc1C(F)(F)F,inactive,
CC(C)(c1ccccc1)c1ccc(O)cc1,inactive,
Cc1ccc(O)c(C)c1,inactive,
c1cc2ccc3cccc4ccc(c1)c2c34,inactive,
CCCCCCCCCC[N+](C)(C)CCCCCCCCCC,,1.22 µM (active)
O=NN(c1ccccc1)c1ccccc1,inactive,
CCC(C)(c1ccc(O)cc1)c1ccc(O)cc1,inactive,
Cc1cc(-c2ccc(N)c(C)c2)ccc1N,inactive,
O=S(=O)(O)C(F)(F)C(F)(F)C(F)(F)C(F)(F)F,inactive,
COS(=O)(=O)OC,inactive,
CCCCCCCCCc1ccc(O)cc1,inactive,
CCOC(=O)C(O)(c1ccc(Cl)cc1)c1ccc(Cl)cc1,inactive,
Clc1ccc(C(c2ccccc2Cl)C(Cl)(Cl)Cl)cc1 (stereo not given),inactive,
CC1=C2C[C@H]3[C@@H](CC=C4C[C@@H](O)CC[C@@]43C)[C@@H]2CC[C@]12O[C@@H]1C[C@H](C)CN[C@H]1[C@H]2C,inactive,
CCC(=O)O[C@H]1CC[C@H]2[C@@H]3CCC4=CC(=O)CC[C@]4(C)[C@H]3CC[C@]12C,inactive,
